Results filed as inconclusive are left out. The source made the active and inactive calls. Unless noted, calls come from the whole dose curve; as a rule, active = well fitted curve in the direction sought with a large enough effect in the repeat runs; inconclusive = weak or mixed curves; inactive = flat fitted curve, though single readings scatter.

The nature of assay [1]: qHTS assay to test for compound auto fluorescence at 535 nm (green) in HEK293 cells (AID 720680).
A short description of assay [2]: qHTS assay to test for compound auto fluorescence at 460 nm (blue) in HEK293 cell free culture (AID 720681). In short, it runs like this: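 Test compounds were pinned into cell-free culture medium (DMEM with 10% FBS) and fluorescence was read directly at Ex/Em 405/460 nm. Signals were expressed as fluorescence equivalents of triamterene, with DMSO vehicle as control.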

Assay [3] in a line: qHTS assay to test for compound auto fluorescence at 535 nm (green) in HEK293 cell free culture (AID 720682). In short, it runs like this:
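Intrinsic compound fluorescence is measured in culture medium containing 10% FBS, with excitation at 485 nm and detection at 535 nm, referenced to fluorescein.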

Assay [4] can be described thus: qHTS assay to test for compound auto fluorescence at 590 nm (red) in HEK293 cell free culture (AID 720683). In short, it runs like this: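 Tox21 10K library compounds were pinned into cell-free DMEM with 10% FBS and fluorescence was read at excitation 540 nm. Activity is expressed as Rose Bengal sodium equivalency.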
The nature of assay [5]: qHTS assay to test for compound auto fluorescence at 590 nm (red) in HepG2 cell free culture (AID 720684). The method, boiled down:
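Ex 540 / Em 590 nm read of compound in cell-free MEM (10% FBS). Rose Bengal sodium reference.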

A short description of assay [6]: qHTS assay to test for compound auto fluorescence at 460 nm (blue) in HepG2 cell free culture (AID 720685). The method, boiled down:
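Cell-free plates of MEM plus 10% FBS received 23 nL compound or DMSO vehicle; blue-channel (405/460 nm) intensity scored against triamterene as reference fluorophore.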

Assay [7] is described as follows: qHTS assay to test for compound auto fluorescence at 535 nm (green) in HepG2 cell free culture (AID 720686).
Assay [8] can be described thus: qHTS assay to test for compound auto fluorescence at 460 nm (blue) in HepG2 cells (AID 720687). In short, it runs like this: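 Cells (2,000/well in MEM with 10% FBS) attached overnight at 37 C, then were exposed to compound or DMSO for 1 hr at 37 C, 5% CO2. Fluorescence read at Ex/Em 405/460 nm, expressed as triamterene-equivalent signal.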
Assay [9] deals with Glucocorticoid receptor (Homo sapiens) (UniProt P04150). In words: qHTS assay to identify small molecule agonists of the glucocorticoid receptor (GR) signaling pathway (AID 720691; active = well fitted activation curve with a large enough effect in the signal ratio in the repeat runs, not every such curve was filed as active; the % refers to the signal ratio). To be noted: GR-bla HeLa, beta-lactamase reporter ratio, 18 h; activation: at 62.4 µM (top of the series). The method, boiled down:
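Steps: seed GR-bla HeLa cells, incubate 4 h at 37 C/5% CO2; pin-transfer DMSO-dissolved compounds; incubate 18 h at 37 C; add LiveBLAzer B/G FRET substrate; after 2 h at room temperature, measure fluorescence.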

The target is the same in assay [10]. Kind of assay: qHTS assay to identify small molecule antagonists of the glucocorticoid receptor (GR) signaling pathway (AID 720692; active = well fitted inhibition curve with a large enough effect in the signal ratio in the repeat runs, not every such curve was filed as active; the % refers to the signal ratio; note: potency is the fitted concentration of half-maximal effect). In short, it runs like this: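 Antagonism was scored as loss of dexamethasone-driven (5 nM final) reporter signal in HeLa cells bearing a glucocorticoid response element–beta-lactamase construct, after 18 h compound exposure at 37 C and 2 h FRET substrate loading.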

Chain of Glucocorticoid receptor (Homo sapiens) (P04150 whole entry, looked up): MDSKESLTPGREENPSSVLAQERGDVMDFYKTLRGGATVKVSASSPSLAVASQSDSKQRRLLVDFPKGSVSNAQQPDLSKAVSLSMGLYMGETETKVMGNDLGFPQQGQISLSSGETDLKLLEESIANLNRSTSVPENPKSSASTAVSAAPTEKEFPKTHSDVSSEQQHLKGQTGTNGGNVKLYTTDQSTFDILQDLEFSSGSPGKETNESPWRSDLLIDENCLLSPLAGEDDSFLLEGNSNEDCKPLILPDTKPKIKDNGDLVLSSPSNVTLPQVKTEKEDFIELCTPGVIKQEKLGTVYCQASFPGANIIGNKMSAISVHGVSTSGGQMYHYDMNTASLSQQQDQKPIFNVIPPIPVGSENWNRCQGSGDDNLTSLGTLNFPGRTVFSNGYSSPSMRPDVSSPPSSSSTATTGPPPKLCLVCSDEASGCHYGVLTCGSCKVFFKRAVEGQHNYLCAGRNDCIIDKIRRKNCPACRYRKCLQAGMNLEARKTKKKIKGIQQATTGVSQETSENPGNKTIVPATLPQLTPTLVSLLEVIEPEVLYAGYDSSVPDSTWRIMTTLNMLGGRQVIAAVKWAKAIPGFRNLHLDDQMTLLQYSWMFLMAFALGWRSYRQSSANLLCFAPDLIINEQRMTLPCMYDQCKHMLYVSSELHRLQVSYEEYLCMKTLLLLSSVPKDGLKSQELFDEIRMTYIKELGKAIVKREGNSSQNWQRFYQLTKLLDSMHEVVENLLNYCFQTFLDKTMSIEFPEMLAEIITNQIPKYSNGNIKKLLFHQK

Take `CN=C(NC)NCc1ccccc1`: the Potency result in assay [1], in [2], in assay [3], in assay [4], in assay [5] and in assay [7] was “inactive” throughout. The Potency entry in [9] and in assay [10] was “inactive” in each case. The compound was called inactive in assay [6] and in [8].

Consider `CCC(C)C(C(=O)OCC[N+](C)(CC)CC)c1ccccc1` (stereo not given), for which the Potency entry in assay [1], in assay [2], in assay [3], in assay [4], in assay [5] and in assay [7] was “inactive” in each case. Also, the Potency result in assay [9] and in assay [10] was “inactive” each time. The outcome in assay [6] and in assay [8] was inactive.

Take `CC(C)CN(C[C@@H](O)[C@H](Cc1ccccc1)NC(=O)O[C@H]1CO[C@H]2OCC[C@H]21)S(=O)(=O)c1ccc(N)cc1`: the Potency entry in [1], in [2], in assay [3], in assay [4], in assay [5] and in assay [7] was “inactive” throughout. Moreover, the Potency result in [9] and in assay [10] was “inactive” throughout. Further, the compound was classed as inactive in assay [6] and in assay [8].

On to `CCC(CN)CC(C)CCNCC(O)CNCC(C)CC(CC)CN` (stereo not given), for which the Potency entry in assay [1], in assay [2], in [3], in [4], in assay [5] and in assay [7] was “inactive” throughout. Also, the Potency entry in [9] and in [10] was “inactive” in each case. The compound was classed as inactive in [6] and in assay [8].

For the compound `CS(=O)(=O)OCCCNCCCOS(C)(=O)=O`, the Potency entry in assay [1], in [2], in [3], in assay [4], in assay [5] and in assay [7] was “inactive” throughout. Also, the Potency result in [9] and in [10] was “inactive” each time. The compound was called inactive in assay [6] and in assay [8].

For `CCN(CC)c1ccc(N=Nc2ccc(S(=O)(=O)N(C)C)cc2)c(S(=O)(=O)NCC[n+]2ccccc2)c1`, the Potency result in [1], in assay [2], in assay [3], in assay [4], in assay [5] and in [7] was “inactive” in each case. Also, the Potency result in assay [9] and in assay [10] was “inactive” each time. Also, the call in [6] and in assay [8] was inactive.

Take `CCCC(=O)Nc1ncnc2c1ncn2[C@@H]1O[C@@H]2COP(=O)(O)O[C@H]2[C@H]1OC(=O)CCC`: the Potency result in [1], in assay [2], in assay [3], in assay [4], in [5] and in assay [7] was “inactive” in each case. Moreover, the Potency entry in assay [9] and in assay [10] was “inactive” throughout. The compound was classed as inactive in assay [6] and in assay [8].

`CS(=O)(=O)c1ccc(C2=C(c3ccccc3)C(=O)OC2)cc1`: the Potency result in assay [1], in [2], in [3], in assay [4], in assay [5] and in assay [7] was “inactive” each time. The Potency result in assay [9] and in assay [10] was “inactive” in each case. The compound was called inactive in assay [6] and in assay [8].

As to `CC(=O)O[C@H]1C[C@@]2(C)[C@@H](C[C@@H](O)[C@H]3[C@@]4(C)CC[C@@H](O)[C@@H](C)[C@@H]4CC[C@@]32C)/C1=C(\CCC=C(C)C)C(=O)O`, the Potency result in assay [1], in assay [2], in assay [3], in [4], in assay [5] and in [7] was “inactive” throughout. In addition, the Potency result in [9] and in assay [10] was “inactive” throughout. The result in [6] and in [8] was inactive.

Take `CC(C)(CO)[C@@H](O)C(=O)NCCCC(=O)O`: the Potency entry in assay [1], in assay [2], in assay [3], in assay [4], in assay [5] and in assay [7] was “inactive” each time. For the same compound, the Potency entry in [9] and in assay [10] was “inactive” in each case. Further, the call in assay [6] and in assay [8] was inactive.

With `O=C(NCCNCC(O)COc1ccc(O)cc1)N1CCOCC1` (stereo not given), the Potency result in assay [1], in assay [2], in assay [3], in assay [4], in assay [5] and in assay [7] was “inactive” throughout. Besides, the Potency result in assay [9] and in assay [10] was “inactive” throughout. Besides, the result in assay [6] and in [8] was inactive.

Turning to `CCC(=O)Oc1ccc2c(c1)CC[C@@H]1[C@@H]2CC[C@]2(C)[C@@H](OC(=O)CC)CC[C@@H]12`, the Potency entry in assay [1], in assay [2], in assay [3], in assay [4], in assay [5] and in assay [7] was “inactive” in each case. Moreover, in assay [9], the Potency result was “inactive”. The compound was classed as inactive in [6] and in assay [8]. Besides, the Potency in assay [10] was 4.25 µM (active).

Consider `C[C@]12CC[C@@H]3c4ccc(OS(=O)(=O)O)cc4CC[C@H]3[C@@H]1CCC2=O`, for which the Potency entry in [1], in [2], in [3], in [4], in [5] and in assay [7] was “inactive” in each case. Moreover, the Potency result in assay [9] and in [10] was “inactive” throughout. For the same compound, the call in assay [6] and in [8] was inactive.

On to `NCc1ccccc1CC(=O)N[C@@H]1C(=O)N2C(C(=O)O)=C(CSc3nnnn3CC(=O)O)CS[C@H]12`, for which the Potency entry in assay [1], in assay [2], in assay [3], in assay [4], in assay [5] and in assay [7] was “inactive” in each case. Moreover, the Potency entry in assay [9] and in assay [10] was “inactive” throughout. Moreover, the compound was called inactive in assay [6] and in assay [8].

As for `O.O=C([O-])CC([S-])C(=O)[O-].[Au+].[Na+].[Na+]` (stereo not given), the Potency entry in assay [1], in assay [2], in assay [3], in [4], in [5] and in assay [7] was “inactive” throughout. Further, the Potency entry in assay [9] and in [10] was “inactive” in each case. Also, the outcome in assay [6] and in assay [8] was inactive.

`O=C(O)c1cc(N=Nc2ccc(O)c(C(=O)O)c2)ccc1O`: the Potency result in [1], in [2], in assay [3], in assay [4], in assay [5] and in [7] was “inactive” each time. In addition, the Potency result in [9] and in assay [10] was “inactive” in each case. In addition, the call in [6] and in [8] was inactive.

Turning to `O=C(O)c1ccc(OCCn2ccnc2)cc1`, the Potency entry in assay [1], in assay [2], in [3], in [4], in [5] and in [7] was “inactive” in each case. Also, the Potency result in assay [9] and in [10] was “inactive” in each case. In addition, the result in assay [6] and in assay [8] was inactive.

For the compound `CCCC(=O)Nc1c(I)cc(I)c(CC(CC)C(=O)O)c1I` (stereo not given), the Potency result in assay [1], in assay [2], in assay [3], in assay [4], in assay [5] and in assay [7] was “inactive” each time. The Potency result in assay [9] and in assay [10] was “inactive” each time. The compound was called inactive in [6] and in assay [8].

In the case of `CCN1C(=O)NC(c2ccccc2)C1=O` (stereo not given), the Potency result in assay [1], in [2], in assay [3], in assay [4], in assay [5] and in [7] was “inactive” in each case. Further, the Potency entry in [9] and in assay [10] was “inactive” in each case. Moreover, the compound was classed as inactive in assay [6] and in [8].

`CCN(CC)Cc1cc(Nc2ccnc3cc(Cl)ccc23)ccc1O`: the Potency result in assay [1], in assay [2], in assay [3], in [4], in assay [5] and in assay [7] was “inactive” each time. Also, the Potency result in [9] and in assay [10] was “inactive” in each case. In addition, the compound was called inactive in assay [6] and in assay [8].

The values above are taken from PubChem BioAssay (Tox21).
